In PubChem BioAssay:
Active and inactive are the calls of the source.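 How the source made its calls: active means thallium flux through the channel raised or lowered by more than 3 SD from vehicle-only wells, actives on both sides; inactive means the rest.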

tested on: R275C; test: BK channel mutant inhibitors and activators – cell-based, U2OS BacMam, thallium flux, beta subunits, selectivity assay, profiling panel (AID 1259406); details: U2OS BacMam BK variants, at 30 µM;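 further: initial slope of Thallos dye fluorescence rise after thallium is added; log ratio against the mean of 0.3% DMSO vehicle wells on the same plate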

| SMILES | log fold change Tl+ flux |
| --- | --- |
| COC(=O)c1ccc(C=Cc2cccc(Cl)c2)s1 | -0.198 (active) |
| COc1ccc(C(=O)NNC(=O)c2c(OC)cc(C(F)(F)F)cc2C(F)(F)F)cc1 | 0.0148 (inactive) |
| Cn1c(SCCS(=O)(=O)c2ccc(OC(F)(F)F)cc2)nnc1C(F)(F)F | 0.0189 (inactive) |
| O=C(O)c1cccc(CSc2cccs2)c1 | 0.0115 (inactive) |
| Cc1onc(-c2c(Cl)cccc2Cl)c1C1=NCCO1 | -0.0117 (inactive) |
| CCOC(=O)c1cc(CC)sc1NC(=O)C(Cl)(Cl)Cl | -0.0151 (inactive) |
| Cc1nn(-c2ccccc2)nc1C(=O)NNC(=O)CSCc1cccc2ccccc12 | 0.0152 (inactive) |
| Cc1oc(S(=O)(=O)N2CCOCC2)cc1C(=O)Nc1ccc(F)cc1 | 0.0114 (inactive) |
| Cc1ccc(S(=O)(=O)NC(=O)Nc2nc(-c3ccc(C)c(Cl)c3)c(C)s2)cc1 | 0.265 (active) |
| CCCn1c(=O)c(Br)cn(-c2ccccc2C)c1=O | 0.0371 (inactive) |
| CCOC(=O)Cn1c(-c2c(Cl)cccc2Cl)noc1=O | 0.0179 (inactive) |
| Cc1nn(C)c(NCc2cccs2)c1[N+](=O)[O-] | -0.00626 (inactive) |
| Nc1ccc(Cl)cc1-c1nc2ccccc2[nH]1 | -0.0721 (inactive) |
| COC(=O)CC1(C(=O)OC)Oc2ccc(Br)cc2C(=O)N1c1cccc(Cl)c1Cl (stereo not given) | -0.108 (active) |
| Cc1c(C(=O)Nc2ccc(N3CCOCC3)c(Cl)c2)cnn1-c1ccc(F)cc1 | -0.00699 (inactive) |
| CC(=O)OCC(OC(C)=O)C(OC(C)=O)C(OC(C)=O)C(C#N)OC(C)=O (stereo not given) | -0.00122 (inactive) |
| C#CC1(NC(=O)c2ccc(-c3ccc(CC)cc3)cc2)CCCCC1 | 0.0116 (inactive) |
| Cc1cnc(N)c(C)n1 | -0.0212 (inactive) |
| CCOC(=O)c1ccc(N2CCOCC2)c(N=Cc2cc(Cl)cc(Cl)c2O)c1 | -0.00571 (inactive) |
| O=C(CC(=O)NNC(=O)c1ccc(F)cc1)NNC(=O)c1ccc(F)cc1 | -0.0271 (inactive) |

| SMILES | log fold change Tl+ flux |
| --- | --- |
| Cc1ccccc1C=C1N=C(c2ccccc2)OC1=O | -0.000743 (inactive) |
| O=C(CCn1nc(-c2ccc(F)cc2)ccc1=O)NCc1ccccc1 | 0.021 (inactive) |
| N=c1c(C(N)=O)cc2c(=O)n3ccccc3nc2n1Cc1ccco1 | 0.0321 (inactive) |
| Cc1nn(-c2ccccc2)nc1CNC(=O)COc1ccccc1 | -0.00552 (inactive) |
| Cc1cc(C)n2nc(Sc3ncccc3[N+](=O)[O-])nc2n1 | 0.0175 (inactive) |
| CCOC(=O)NN=C(C)C(C)=NNC(=O)OCC | -0.0333 (inactive) |
| CC(C)(C)NC(=O)NCCO | -0.02 (inactive) |
| Cc1ccccc1S(=O)(=O)NCc1ccc(N2CCN(C)CC2)cc1 | -0.00175 (inactive) |
| CN(C1CCCCC1)S(=O)(=O)c1cccs1 | -0.0438 (inactive) |
| O=C(CN1c2ccccc2Sc2ccccc21)NN=Cc1ccco1 | -0.00994 (inactive) |
| CC(=O)Nc1ccc(OCC(=O)N2CCN(c3ncc(C(F)(F)F)cc3Cl)CC2)cc1 | 0.0368 (inactive) |
| Cc1ccc(S(=O)(=O)Oc2c(Cc3ccccc3)c(=O)n(C)c3ccccc23)cc1 | -0.0579 (inactive) |
| CCN1CCC(O)(C#Cc2ccccc2)CC1 | -0.00643 (inactive) |
| O=C(OCCSc1sccc1[N+](=O)[O-])c1ccc(Cl)cc1 | 0.0114 (inactive) |
| Oc1c(Cl)cc(Cl)cc1C=Nc1nccs1 | -0.0362 (inactive) |
| Cc1cc(NC(=O)Nc2nc(-c3ccc(C)c(Cl)c3)c(C)s2)c(C(F)(F)F)o1 | 0.0173 (inactive) |
| COCCCNC(=O)C(C#N)=CN(C)C | -0.0308 (inactive) |
| O=C1c2cc(S(=O)(=O)O)ccc2CCC1S(=O)(=O)O (stereo not given) | 0.0448 (inactive) |
| CN(C)c1ccc(C=NNC(N)=S)c(Cl)c1 | -0.509 (active) |
| CC(C)=CC(C)=NNc1c([N+](=O)[O-])cc(C(F)(F)F)cc1[N+](=O)[O-] | 0.043 (inactive) |
